Experimental data reported in PubChem BioAssay (NCI).
The panel holds about 79,000 compounds, 15% with a hit somewhere; the sample as a whole holds those more often. Values without a mark were called inactive. Calls of active or inactive are those of the source. Cut-off read from the data, not from the text of the source: active = growth inhibition above about 70%; inactive = the rest.

Key:
[1] = NCI Yeast Anticancer Drug Screen. Data for the rad50 strain (AID 155);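 note: 0% = growth of vehicle-only cultures of the same strain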; conditions: S. cerevisiae rad50 strain growth inhibition; at 50.0 µM; active compounds read high
In short: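 Relative growth inhibition (compound vs vehicle) was measured in yeast with a defined repair-gene alteration.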

[2] = NCI Yeast Anticancer Drug Screen. Data for the mec2-1 strain (AID 157); conditions: S. cerevisiae mec2-1 strain, at 50.0 µM, active compounds read high
In short: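 Growth inhibition is read against vehicle-treated controls after compound exposure of the mec2-1 yeast strain, which is defective in DNA damage repair or cell cycle control.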

[3] = NCI Yeast Anticancer Drug Screen. Data for the sgs1 mgt1 strain (AID 161);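 note: 0% = growth of cultures given vehicle only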; conditions: S. cerevisiae sgs1 mgt1 strain, at 50.0 µM, active compounds read high
In short: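 Percent growth inhibition was derived by comparing compound-exposed mutant yeast with vehicle-exposed cultures. The strain carries alterations in DNA damage repair.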

[4] = NCI Yeast Anticancer Drug Screen. Data for the cln2 rad14 strain (AID 165);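 note: 0% = growth equal to vehicle treated cultures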; conditions: S. cerevisiae cln2 rad14 strain, at 50.0 µM, active compounds read high
In short: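 Growth inhibition, relative to vehicle-treated controls, is the read-out. The test organism is a yeast strain with defined genetic alterations, cln2 rad14.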

[5] = NCI Yeast Anticancer Drug Screen. Data for the bub3 strain (AID 167); conditions: S. cerevisiae bub3 mutant strain, at 50.0 µM, active compounds read high
In short: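 Screening used yeast with an engineered genetic alteration affecting cell cycle control. Compound-exposed cultures were compared with vehicle cultures, and reduced growth was taken as inhibition.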

[6] = NCI Yeast Anticancer Drug Screen. Data for the mlh1 rad18 strain (AID 175); conditions: S. cerevisiae mlh1 rad18 strain growth inhibition; at 50.0 µM; active compounds read high
In short: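 Cells of a genetically altered yeast strain, deficient in DNA damage repair, were treated with compound. Their growth was then compared with that of vehicle-treated cultures to give inhibition.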

Compound	growth inhibition [1]	growth inhibition [2]	growth inhibition [3]	growth inhibition [4]	growth inhibition [5]	growth inhibition [6]
N=c1sc2ccccc2n1CC(=O)O	2.2%	-16.5%	-13.3%	-22.6%	3.85%	-41.2%
ClC1=C(Cl)C2(Cl)CC1(Cl)C1CCCCC12 (configuration not stated)	18.9%	-10.4%	21.4%	-17.4%	16.6%	-10.6%
CCOC(=O)c1ccc(NCc2ccc3oc(=O)c(-c4ccccc4)nc3c2)cc1	-14.7%	-16.6%	-12.8%	22.2%	-17.7%	-17.4%
CCCC[N+](C)(CCCC)CCCC	9.15%	9.65%	7.8%	-1.15%	14.2%	3.3%
CCN(CC)CCOC(=O)c1c(C)cc(C)cc1C	-6.3%	-9.4%	4.9%	-41.5%	-15.6%	-7.9%
CC(C)S(=O)(=O)C(C)C	5.1%	0.35%	-8.65%	11.7%	-13.6%	-5.85%
COc1ccc(C(=O)c2cc(S(=O)(=O)O)c(OC)cc2O)c(O)c1	-32.8%	-35.4%	-31.2%	-1.6%	-13.4%	-21.9%
COC(=O)C1C(O)CCC2CN3CCc4c([nH]c5cccc(OC)c45)C3CC21 (configuration not stated)	-3.7%	-14.8%	14.3%	7.85%	2%	-78.7%
Cc1ccc(NC(=O)N2CC2C)cc1NC(=O)N1CC1C (configuration not stated)	2.4%	5.55%	-7.05%	17.3%	6.9%	-9.45%
Cc1ccc(OCC2OC(n3cnc4c(N(C)C)nc(Br)nc43)CC2Oc2ccc(C)cc2)cc1 (configuration not stated)	17.5%	-4.8%	13.1%	12.6%	2.45%	-17%
CC(C)(C)CC(C)(C(=O)O)C(C)(C)C (configuration not stated)	4%	9.25%	-3.25%	-12.6%	3.15%	14.7%
COC1=CC(=O)C=C(C)C1=O	19.4%	-11.9%	-8.1%	29.7%	4%	2%
O=C(NC(=S)Nc1ccc2ccccc2c1)c1ccc(Cl)cc1Cl	-1.45%	1.2%	28.2%	-10.6%	23.4%	-41.1%
COc1cccc(C(OC(=O)c2ccccc2)c2nncc3ccccc23)c1OC (configuration not stated)	32.4%	11.8%	9.6%	5.9%	9.85%	5.8%
O=C1Nc2cccc3cc(NCC(O)CCl)cc1c23 (configuration not stated)	31.3%	8.5%	11.4%	17.9%	3.05%	-23.9%
C=C1/C=C/C=C(/C)C(=O)Nc2c(C=O)c(O)c3c4c(c(C)c(O)c3c2O)OC(C)(O/C=C/C(OC)C(C)C(OC(C)=O)C(C)C(O)C(C)C1O)C4=O (configuration not stated)	24.1%	33.5%	16.4%	34.2%	20.4%	32.5%
CC(C)(Cc1ccc([N+](=O)[O-])cc1)[N+](=O)[O-]	7.95%	11.3%	4.3%	-7.55%	12.4%	-0.05%
Cn1cnc2c1S(=O)(=O)NCN2	10.7%	3.15%	-8.6%	-3.2%	19.9%	6.7%
CCOC(=O)C(N)Cc1cc(I)c(O)c(I)c1 (configuration not stated)	-20.1%	-31.1%	-14.4%	7.8%	-23.2%	-25.1%

Compound	growth inhibition [1]	growth inhibition [2]	growth inhibition [3]	growth inhibition [4]	growth inhibition [5]	growth inhibition [6]
O=C1OCC2CC1C(=O)O2 (configuration not stated)	-7.65%	0.3%	5.95%	4.7%	-3.6%	6.65%
[O-][N+]1=C(c2ccccc2)C(c2ccccc2)C(c2ccccc2)O1 (configuration not stated)	-13.4%	1.05%	-2.4%	-6%	-19.1%	11.2%
COC(=O)c1nc(NN)[nH]c(=O)c1CCCCCc1c(C(=O)OC)[nH]c(NN)cc1=O	-35.4%	-6.65%	-14.1%	14.9%	-18.1%	-8.85%
Cc1cc(N=Nc2ccc(C(=O)Nc3ccc4cc(S(=O)(=O)O)ccc4c3)cc2)c(N)c(N=Nc2ccc(N=Nc3ccc(O)c(C(=O)O)c3)cc2)c1N	8.2%	29.6%	53.8%	-21.9%	-11.3%	44.6%
CCCC(=O)C(N)Cc1ccc(O)cc1 (configuration not stated)	-16.6%	-10.3%	4.35%	-9.35%	-16.1%	-1.7%
C=C(C)C(=O)NC(Cc1cnc[nH]1)C(=O)O (configuration not stated)	8.2%	0.5%	16.1%	1.15%	15.2%	0.55%
O=C(NC(=O)c1ccccc1[N+](=O)[O-])Nc1ccc(Oc2ncc(Cl)cn2)c(C(F)(F)F)c1	17.1%	-23.6%	7.4%	-17.1%	0.5%	-54.6%
c1ccc(CNCc2ccccc2)cc1	-2.65%	3.8%	-37.8%	-35.1%	18.6%	1.05%
C[N+](C)(C)CC(=O)N/N=C(\C(=O)NC1=C(Cl)C(=O)c2ccccc2C1=O)C(C#N)c1csc(-c2ccc([N+](=O)[O-])cc2)n1 (configuration not stated)	14.8%	26.6%	-5.8%	17.6%	33.5%	19.9%
O=S1C2CCC(Br)C1CCC2Br (configuration not stated)	7.95%	-6.15%	23.1%	-5.35%	5.5%	12.4%
CCOC(=O)/C(=C\c1ccccc1Cl)C(C)=O	99.3% (active)	98.8% (active)	99.5% (active)	98.5% (active)	98.8% (active)	99.5% (active)
COc1ccc(CCNC(=S)NN)cc1OC	-15.7%	-23.6%	-7.35%	-23.5%	-17%	-28.7%
Cc1ccc2[nH]c(=S)n(CCc3ccccc3)c(=O)c2c1	-1.95%	-23%	29.9%	6.85%	10.4%	13.7%
CCCC(CCC)(C(=O)O)C(=O)O	-10.3%	-25.1%	-12.5%	27.5%	-17.9%	11.5%
O=C(O)c1nc(Cl)c(Cl)[nH]c1=O	-15.3%	-29.6%	8.6%	-65.6%	2.5%	3.6%
COC1OC(CO)C(O)C(NC(=O)[C@H](Cc2ccc(O)cc2)NC(=O)OCc2ccccc2)C1O (some centres not stated)	8.6%	-3.75%	3.2%	-6.05%	-0.5%	7.1%
Cc1cc(-c2ccc(N=Nc3c(C)nn(-c4ccc(S(=O)(=O)O)cc4)c3O)c(C)c2)ccc1N=Nc1ccc(O)c(C(=O)O)c1	26%	12.4%	26.2%	20.9%	18.6%	21%
CCOC(=O)CC(=O)C(=O)NNC1=NCCN1	7.15%	11.6%	23.6%	2.45%	13.3%	15.2%
